The values that follow come from PubChem BioAssay (EPA / NIEHS).

Structures are written as SMILES. Results filed as inconclusive are left out. Activity calls are given as the source filed them. How the source made its calls: active means hit-call score of the fitted dose curve at least 0.9, where 1 is the maximum; inconclusive means response in the unintended direction; inactive means score below 0.9. Where a SMILES comes first, the peptide text is derived from it. Bridges are numbered along the chain shown (N, C = ends). [ ]: non-standard residue; d: D form. The star is where a group is joined. Ileψ(thiazoline)Cys = CC[C@H](C)[C@H](N)C1=N[C@H](C(=O)*)CS1; dOrn = NCCC[C@@H](N)C(=O)O

Cellular tumor antigen p53 (Homo sapiens), sequence (P04637 whole entry, looked up, the tested form may be a part): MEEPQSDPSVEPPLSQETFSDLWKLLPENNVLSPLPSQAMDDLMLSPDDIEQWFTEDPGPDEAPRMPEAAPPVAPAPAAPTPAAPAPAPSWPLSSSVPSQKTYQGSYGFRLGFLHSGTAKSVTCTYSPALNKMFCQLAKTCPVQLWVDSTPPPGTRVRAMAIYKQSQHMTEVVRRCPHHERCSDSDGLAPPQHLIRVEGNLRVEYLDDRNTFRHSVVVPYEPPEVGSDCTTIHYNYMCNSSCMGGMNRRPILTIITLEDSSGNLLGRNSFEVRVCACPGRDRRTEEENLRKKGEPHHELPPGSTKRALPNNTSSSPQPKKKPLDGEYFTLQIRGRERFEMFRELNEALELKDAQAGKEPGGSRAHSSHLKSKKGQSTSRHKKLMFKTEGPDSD

In this test the target is Cellular tumor antigen p53 (Homo sapiens) (UniProt P04637). The test is described as follows: TOX21_p53_BLA_p5_ratio: Tox21 HCT-116 p53 Agonism Beta-lactamase Assay, Ratio, Phase 5 (AID 2283599). The text has this:
TOX21_p53_BLA_p5 is a cell-based, single-readout assay that uses HCT116, a human intestinal cell line, […] in a 1536-well plate.TOX21_p53_BLA_p5_ratio is an assay readout measuring reporter gene via receptor activity and designed using inducible reporter (beta lactamase induction) detected with GAL4 b-lactamase reporter gene. The signal is derived from the ratio of cleaved (ch2) to uncleaved (ch1) reporter gene substrate used as the measure of target activity.Data from the assay component TOX21_p53_BLA_p5_ratio was analyzed into 1 assay endpoint. This assay endpoint, TOX21_p53_BLA_p5_ratio, was analyzed in the positive analysis fitting direction relative to DMSO as the negative control and baseline of activity. Using a type of inducible reporter, gain-of-signal activity can be used to understand changes in the reporter gene as they relate to the gene TP53. Furthermore, this assay endpoint can be referred to as a primary readout, because this assay has produced multiple assay endpoints and this ratio serves a reporter gene function to understand target activity. To generalize the intended target to other relatable targets, this assay endpoint is annotated to the DNA binding intended target family, where the subfamily is tumor suppressor.
Thawing Method: Place 14 mL of pre-warmed thaw medium into a 15 mL of conical tub. Remove the vial of cells to be thawed from liquid nitrogen and thaw rapidly by placing at 37C in a water bath with gentle agitation for 1-2 minutes. Decontaminate the vial by wiping with 70% ethanol before opening in a biological safety cabinet. Transfer the vial contents drop-wise into 14 mL of thaw medium in a sterile 15-mL conical tub. Centrifuge cells at 900 rpm for 4 minutes and resuspend in thaw medium. Transfer contents to the T75 tissue culture flask containing Thaw Medium and place flask in a humidified 37C/5% CO2 incubator. Switch to growth medium at first passage.Propagation Method: Aspirate medium, rinse once in DPBS, add 0.25% Trypsin/EDTA and swirl to coat the cell evenly. Add an equal volume of Growth Medium to inactivate Trypsin after 2-3 minutes incubation at 37C. Centrifuge cells at 900 rpm for 4 minutes and resuspend in growth medium. Cell should be passage or fed at least twice a week.Assay Protocol: Harvest cells from culture in growth medium and resuspend in assay medium. 2.2 Dispense 4000 cells/5 uL/well into 1536-well black/clear bottom plates using a Multidrop dispenser. After the cells were incubated at 37C for 5 hours, 23 nL of compounds dissolved in DMSO were transferred to the assay plate by a PinTool resulting in a 217-fold dilution. Incubate the plates for 16 hours at 37C, 5% CO2. Add 1 uL of 6X LiveBLAzer FRET B/G (CCF4-AM) Substrate Mixture to each well using a BioRAPTR dispenser and incubate the plates at room temperature for 2 hours. Measure fluorescence intensity at 460 and 530 nm emission and 405 nm excitation by an Envision detector. Data is expressed as the ratio of 460nm/530nm emissions. Add 4 uL of Cell-titer Glo to each well using BioRAPTR and incubate the plates at room temperature for 2 hours. Measure fluorescence intensity by a VewLux plate reader.
Consider `Cc1nc2ccccc2n1Cc1ccc(Cl)cc1`, for which the result was inactive.
The same measure, in the same setting: the same measure for `CCCCCCCCOc1ccccc1C(=O)Nc1ccc(C(=O)OCC[N+](C)(CC)CC)cc1`: “inactive”; for `CCCCCCC1CCCC(=O)O1` (stereo not given): “inactive”.
Broadly, the AC50 is the concentration at which the activity in the assay is half-maximal. For the compound `Cc1cc(/C=C/c2ccc3cc(N(C)C)ccc3[n+]2C)c(C)n1-c1ccccc1`, the AC50 is 15.8 µM (active).
For the compound `C1CCN2C[C@@H]3C[C@@H](CN4CCCC[C@@H]34)[C@H]2C1`, the outcome was inactive.
On to `CC(=O)Oc1cccc(C)c1`, for which the result was inactive.
Take `CC(=O)OCCN(CCOC(C)=O)c1ccc(N=Nc2ccc([N+](=O)[O-])cc2C#N)cc1`: the outcome was inactive.
Take `CCCCOc1cc(C(=O)OCCN(CC)CC)ccc1N`: the outcome was inactive.
For `CCCOc1ccc2nc(NC(=O)OC)sc2c1`, the AC50 is 2.75 µM (active).
Take `CC(=O)O[Si](C)(OC(C)=O)OC(C)=O`: the outcome was inactive.
As to `C1COC(NC(C2CC2)C2CC2)=N1`, the outcome was inactive.
Consider `CCCCCCCCCCCCOCCOCCOCCOCCOCCOCCOCCOCCOCCO`, for which the AC50 is 36.9 µM (active).
Turning to `ON=C1CCCC1`, the outcome was inactive.
As to `O=C(NOCC1CC1)c1ccc(F)c(F)c1Nc1ccc(I)cc1Cl`, the AC50 is 20.5 µM (active).
In the case of `CC[C@H](C)[C@H](N)C1=N[C@H](C(=O)N[C@@H](CC(C)C)C(=O)N[C@H](CCC(=O)O)C(=O)N[C@H](C(=O)N[C@H]2CCCCNC(=O)[C@H](CC(N)=O)NC(=O)[C@@H](CC(=O)O)NC(=O)[C@H](Cc3cnc[nH]3)NC(=O)[C@@H](Cc3ccccc3)NC(=O)[C@H]([C@@H](C)CC)NC(=O)[C@@H](CCCN)NC2=O)[C@@H](C)CC)CS1` ({Ileψ(thiazoline)Cys}-L[dE]IK[dOrn]I[dF]H[dD]N; lactam 4-C), the result was inactive.
Same read-out and setting: to `Cc1cc(-c2ccccc2)nnc1NCCN1CCOCC1` belongs “inactive”.
On the same count and under the same terms, the same measure for `CC(C)(CO)[C@@H](O)C(=O)NCCC(=O)NCCSSCCNC(=O)CCNC(=O)[C@H](O)C(C)(C)CO`: “inactive”.
Turning to `NCCCC[C@H](N)C(=O)O`, the result was inactive.
Regarding `CCCCCCCC(=O)Oc1c(Br)cc(C#N)cc1Br`, the result was inactive.
`CCOC(=O)[C@H](CCc1ccccc1)N[C@@H](C)C(=O)N1Cc2ccccc2C[C@H]1C(=O)O`: the result was inactive.
Still for that read-out and setting: the same measure for `CC1(C)C(\C=C/C=C\C=C/C=C2/N(CCCCS(=O)(=O)O)c3ccc4ccccc4c3C2(C)C)=[N+](CCCCS(=O)(=O)[O-])c2ccc3ccccc3c21`: “inactive”.
`c1cnc2c(n1)CCCC2`: the outcome was inactive.
With `CC(C)C(O)(c1ccc(OC(F)(F)F)cc1)c1cncnc1` (stereo not given), the outcome was inactive.
On the same count and under the same terms, the same measure for `CCCNC(C)C(=O)Nc1c(C)csc1C(=O)OC` (stereo not given): “inactive”.
Still for that read-out and setting: the same measure for `c1ccc2c(CC3=NCCN3)cccc2c1`: “inactive”; for `CCC(=O)OC(=O)CC`: “inactive”.
Same read-out and setting: the same measure for `CCc1oc2ccccc2c1C(=O)c1cc(I)c(O)c(I)c1`: “inactive”; for `CC1=Nc2ccccc2C1(C)C`: “inactive”.
Regarding `C[N+](C)(C)CCOC(N)=O`, the result was inactive.
In the case of `CC=C(C(=CC)c1ccc(O)cc1)c1ccc(O)cc1`, the result was inactive.
Consider `O=C1Nc2ccc(Cl)cc2[C@@](C#CC2CC2)(C(F)(F)F)O1`, for which the AC50 is 36.7 µM (active).
Consider `CCC(=O)c1c(O)cc(O)cc1O`, for which the result was inactive.
Same read-out and setting: the same measure for `O=[N+]([O-])c1ccc2ncccc2c1`: “inactive”; for `Cc1ccccc1CNc1ncnc2c1ncn2[C@@H]1O[C@H](CO)[C@@H](O)[C@H]1O`: “inactive”; for `N[C@@H](C(=O)N[C@@H]1C(=O)N2C(C(=O)O)=C(CSc3cn[nH]n3)CS[C@H]12)c1ccc(O)cc1`: “inactive”.
For the compound `CN(C)C(=O)C(CCN1CCC(O)(c2ccc(Cl)cc2)CC1)(c1ccccc1)c1ccccc1`, the result was inactive.
On the same count and under the same terms, to `COCC1=C(C(=O)OC(C)OC(=O)OC(C)C)N2C(=O)[C@@H](NC(=O)/C(=N\OC)c3csc(N)n3)[C@H]2SC1` (stereo not given in full) belongs “inactive”; to `CCCCCCCCCCCC(=O)N(CC)CC`, “inactive”.
With `CC(C)CCOC(=O)c1ccc(N(C)C)cc1`, the result was inactive.
Regarding `CC(C)CC(=O)C1C(=O)c2ccccc2C1=O`, the result was inactive.
